# Experimental data reported in ChEMBL document CHEMBL1961873, “Compounds: GSK PKIS; Assays: Nanosyn kinase panel” (2012).
# Tests used:
# [1] = target: Sphingosine kinase 1 (Homo sapiens) (UniProt Q9NYA1); settings: at 1 µM;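 note: mean SPHK1 inhibition value reported from the GSK PKIS kinase panel screen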
# [2] = target: T1, Sphingosine kinase 2 (Homo sapiens) (UniProt Q9NRA0); settings: at 0.1 µM
# T1 sequence (whole entry): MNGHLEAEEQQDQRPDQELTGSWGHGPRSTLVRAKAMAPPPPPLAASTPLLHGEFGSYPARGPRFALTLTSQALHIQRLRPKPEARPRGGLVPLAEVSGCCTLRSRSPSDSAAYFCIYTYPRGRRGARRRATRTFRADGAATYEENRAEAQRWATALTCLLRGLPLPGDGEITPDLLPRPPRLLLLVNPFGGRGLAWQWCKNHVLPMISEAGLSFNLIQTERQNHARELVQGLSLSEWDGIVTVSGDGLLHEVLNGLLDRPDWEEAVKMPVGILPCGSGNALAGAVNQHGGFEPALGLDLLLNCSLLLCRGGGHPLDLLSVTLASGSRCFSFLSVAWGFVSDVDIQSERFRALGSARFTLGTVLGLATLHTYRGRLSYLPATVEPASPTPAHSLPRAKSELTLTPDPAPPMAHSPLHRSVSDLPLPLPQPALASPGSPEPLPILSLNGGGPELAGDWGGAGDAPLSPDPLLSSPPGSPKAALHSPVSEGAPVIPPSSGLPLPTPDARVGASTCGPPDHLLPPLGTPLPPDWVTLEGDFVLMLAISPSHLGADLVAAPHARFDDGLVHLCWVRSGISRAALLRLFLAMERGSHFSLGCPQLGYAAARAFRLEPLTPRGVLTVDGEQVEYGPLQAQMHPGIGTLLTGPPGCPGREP
# [3] = target: T1, Sphingosine kinase 2 (Homo sapiens); settings: at 1 µM
# [4] = target: Casein kinase II subunit alpha (Homo sapiens) (UniProt P68400); settings: at 0.1 µM
# Chain of Casein kinase II subunit alpha (Homo sapiens) (P68400 whole entry, looked up): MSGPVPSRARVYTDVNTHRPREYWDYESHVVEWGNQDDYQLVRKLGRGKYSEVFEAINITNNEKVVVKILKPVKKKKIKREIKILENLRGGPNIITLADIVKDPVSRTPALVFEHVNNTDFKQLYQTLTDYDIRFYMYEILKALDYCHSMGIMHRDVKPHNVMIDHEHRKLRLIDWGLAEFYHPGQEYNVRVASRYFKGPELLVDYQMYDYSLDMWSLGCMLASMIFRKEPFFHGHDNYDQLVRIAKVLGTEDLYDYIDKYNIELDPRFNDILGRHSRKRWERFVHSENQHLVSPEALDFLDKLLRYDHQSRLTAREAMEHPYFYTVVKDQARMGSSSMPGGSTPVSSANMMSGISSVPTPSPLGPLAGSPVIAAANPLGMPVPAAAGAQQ
# [5] = target: Casein kinase II subunit alpha (Homo sapiens) (UniProt P68400); settings: at 1 µM
# [6] = target: T2, Inhibitor of nuclear factor kappa-B kinase subunit alpha (Homo sapiens) (UniProt O15111); settings: at 0.1 µM
# T2 sequence (whole entry): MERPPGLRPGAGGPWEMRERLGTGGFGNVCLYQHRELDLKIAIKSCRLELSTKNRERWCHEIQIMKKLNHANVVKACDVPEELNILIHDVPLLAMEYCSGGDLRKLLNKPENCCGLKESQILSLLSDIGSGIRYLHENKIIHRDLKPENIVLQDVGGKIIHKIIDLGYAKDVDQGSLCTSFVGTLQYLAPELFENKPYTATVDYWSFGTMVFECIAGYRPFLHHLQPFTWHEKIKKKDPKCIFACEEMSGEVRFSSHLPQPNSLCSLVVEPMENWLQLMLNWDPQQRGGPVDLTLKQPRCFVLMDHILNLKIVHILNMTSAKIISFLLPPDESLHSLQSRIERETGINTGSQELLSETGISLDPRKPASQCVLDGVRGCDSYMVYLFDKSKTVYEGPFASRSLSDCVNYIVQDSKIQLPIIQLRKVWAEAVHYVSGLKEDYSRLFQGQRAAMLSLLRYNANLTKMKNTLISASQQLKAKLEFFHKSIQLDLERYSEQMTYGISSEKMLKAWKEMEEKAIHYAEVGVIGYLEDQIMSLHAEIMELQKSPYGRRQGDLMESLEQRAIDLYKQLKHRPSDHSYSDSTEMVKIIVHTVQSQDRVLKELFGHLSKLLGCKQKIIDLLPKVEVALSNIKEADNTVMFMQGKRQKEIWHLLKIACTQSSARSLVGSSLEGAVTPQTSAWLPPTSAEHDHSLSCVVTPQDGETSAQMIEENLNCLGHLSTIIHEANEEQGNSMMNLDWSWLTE
# [7] = target: T2, Inhibitor of nuclear factor kappa-B kinase subunit alpha (Homo sapiens); settings: at 1 µM
# [8] = target: T3, Inhibitor of nuclear factor kappa-B kinase subunit beta (Homo sapiens) (UniProt O14920); settings: at 0.1 µM
# T3 sequence (whole entry): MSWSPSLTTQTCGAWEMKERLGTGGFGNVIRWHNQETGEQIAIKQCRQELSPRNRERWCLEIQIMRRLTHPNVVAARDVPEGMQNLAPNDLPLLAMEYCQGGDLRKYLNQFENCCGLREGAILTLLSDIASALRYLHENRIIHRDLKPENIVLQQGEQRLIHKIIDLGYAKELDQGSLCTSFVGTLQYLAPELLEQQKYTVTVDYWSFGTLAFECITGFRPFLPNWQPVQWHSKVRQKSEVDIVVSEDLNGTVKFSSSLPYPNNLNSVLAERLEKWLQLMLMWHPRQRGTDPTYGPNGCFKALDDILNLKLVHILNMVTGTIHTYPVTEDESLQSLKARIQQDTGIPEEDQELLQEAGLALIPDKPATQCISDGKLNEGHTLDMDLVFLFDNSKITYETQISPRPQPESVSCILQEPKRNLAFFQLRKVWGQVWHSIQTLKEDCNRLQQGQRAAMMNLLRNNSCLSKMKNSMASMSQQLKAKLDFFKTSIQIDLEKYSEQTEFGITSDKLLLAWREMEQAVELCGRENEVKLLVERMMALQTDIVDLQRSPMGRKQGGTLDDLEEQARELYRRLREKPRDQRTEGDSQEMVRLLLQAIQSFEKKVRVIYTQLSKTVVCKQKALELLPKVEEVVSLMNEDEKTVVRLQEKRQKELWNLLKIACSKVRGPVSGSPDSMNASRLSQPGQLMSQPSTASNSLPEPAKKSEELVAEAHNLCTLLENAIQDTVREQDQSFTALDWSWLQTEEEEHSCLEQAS
# [9] = target: T3, Inhibitor of nuclear factor kappa-B kinase subunit beta (Homo sapiens); settings: at 1 µM
# [10] = target: T4, Inhibitor of nuclear factor kappa-B kinase subunit epsilon (Homo sapiens) (UniProt Q14164); settings: at 0.1 µM
# T4 sequence (whole entry): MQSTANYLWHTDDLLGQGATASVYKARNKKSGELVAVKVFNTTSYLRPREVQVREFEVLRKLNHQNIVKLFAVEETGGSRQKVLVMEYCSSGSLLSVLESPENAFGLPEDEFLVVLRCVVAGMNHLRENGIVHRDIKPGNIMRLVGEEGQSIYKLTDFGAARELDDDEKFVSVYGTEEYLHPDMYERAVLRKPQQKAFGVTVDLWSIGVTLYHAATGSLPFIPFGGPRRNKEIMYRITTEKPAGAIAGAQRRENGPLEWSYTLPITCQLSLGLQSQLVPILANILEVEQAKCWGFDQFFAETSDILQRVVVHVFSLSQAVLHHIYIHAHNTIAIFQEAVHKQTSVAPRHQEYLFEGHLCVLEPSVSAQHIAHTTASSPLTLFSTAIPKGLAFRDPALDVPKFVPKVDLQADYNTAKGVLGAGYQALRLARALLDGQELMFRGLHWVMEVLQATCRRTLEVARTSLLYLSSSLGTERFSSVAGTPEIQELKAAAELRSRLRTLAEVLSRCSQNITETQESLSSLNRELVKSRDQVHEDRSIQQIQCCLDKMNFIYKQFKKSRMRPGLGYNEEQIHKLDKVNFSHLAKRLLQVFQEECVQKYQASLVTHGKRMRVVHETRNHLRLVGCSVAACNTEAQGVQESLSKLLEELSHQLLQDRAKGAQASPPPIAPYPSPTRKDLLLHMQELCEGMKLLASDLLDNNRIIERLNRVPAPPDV
# [11] = target: T4, Inhibitor of nuclear factor kappa-B kinase subunit epsilon (Homo sapiens); settings: at 1 µM
# [12] = target: T5, Serine/threonine-protein kinase Nek1 (Homo sapiens) (UniProt Q96PY6); settings: at 0.1 µM
# T5 sequence (whole entry): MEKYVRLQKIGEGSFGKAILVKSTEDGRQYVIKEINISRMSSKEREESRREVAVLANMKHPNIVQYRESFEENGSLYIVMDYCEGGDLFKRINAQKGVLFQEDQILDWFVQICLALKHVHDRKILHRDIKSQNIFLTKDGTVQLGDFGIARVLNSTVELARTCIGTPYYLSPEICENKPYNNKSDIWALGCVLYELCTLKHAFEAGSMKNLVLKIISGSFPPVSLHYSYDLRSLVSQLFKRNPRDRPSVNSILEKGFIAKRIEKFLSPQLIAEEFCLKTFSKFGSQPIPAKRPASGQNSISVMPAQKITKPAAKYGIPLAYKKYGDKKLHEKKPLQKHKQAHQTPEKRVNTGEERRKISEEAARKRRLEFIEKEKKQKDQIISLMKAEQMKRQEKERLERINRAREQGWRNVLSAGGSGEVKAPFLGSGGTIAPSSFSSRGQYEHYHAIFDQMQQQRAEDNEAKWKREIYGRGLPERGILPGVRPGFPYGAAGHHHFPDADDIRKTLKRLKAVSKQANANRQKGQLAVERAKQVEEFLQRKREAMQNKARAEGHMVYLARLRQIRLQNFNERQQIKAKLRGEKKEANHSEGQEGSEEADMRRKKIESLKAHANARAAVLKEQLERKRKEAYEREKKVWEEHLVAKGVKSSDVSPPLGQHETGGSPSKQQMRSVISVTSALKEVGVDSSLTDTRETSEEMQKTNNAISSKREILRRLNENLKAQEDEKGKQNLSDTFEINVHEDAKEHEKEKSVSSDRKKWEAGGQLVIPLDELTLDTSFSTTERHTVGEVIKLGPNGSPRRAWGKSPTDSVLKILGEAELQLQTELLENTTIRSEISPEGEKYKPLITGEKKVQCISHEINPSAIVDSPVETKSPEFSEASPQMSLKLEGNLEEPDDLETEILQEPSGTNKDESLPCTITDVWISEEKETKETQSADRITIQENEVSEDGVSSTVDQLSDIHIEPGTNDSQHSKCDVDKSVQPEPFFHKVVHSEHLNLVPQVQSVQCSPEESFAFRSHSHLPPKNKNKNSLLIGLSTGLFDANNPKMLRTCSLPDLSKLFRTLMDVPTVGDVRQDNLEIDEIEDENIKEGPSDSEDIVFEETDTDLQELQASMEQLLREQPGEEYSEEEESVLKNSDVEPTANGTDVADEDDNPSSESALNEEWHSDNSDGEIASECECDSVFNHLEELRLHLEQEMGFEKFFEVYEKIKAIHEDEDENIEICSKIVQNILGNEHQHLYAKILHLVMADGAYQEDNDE
# [13] = target: T5, Serine/threonine-protein kinase Nek1 (Homo sapiens); settings: at 1 µM
# [14] = target: T6, Serine/threonine-protein kinase Nek2 (Homo sapiens) (UniProt P51955); settings: at 0.1 µM
# T6 sequence (whole entry): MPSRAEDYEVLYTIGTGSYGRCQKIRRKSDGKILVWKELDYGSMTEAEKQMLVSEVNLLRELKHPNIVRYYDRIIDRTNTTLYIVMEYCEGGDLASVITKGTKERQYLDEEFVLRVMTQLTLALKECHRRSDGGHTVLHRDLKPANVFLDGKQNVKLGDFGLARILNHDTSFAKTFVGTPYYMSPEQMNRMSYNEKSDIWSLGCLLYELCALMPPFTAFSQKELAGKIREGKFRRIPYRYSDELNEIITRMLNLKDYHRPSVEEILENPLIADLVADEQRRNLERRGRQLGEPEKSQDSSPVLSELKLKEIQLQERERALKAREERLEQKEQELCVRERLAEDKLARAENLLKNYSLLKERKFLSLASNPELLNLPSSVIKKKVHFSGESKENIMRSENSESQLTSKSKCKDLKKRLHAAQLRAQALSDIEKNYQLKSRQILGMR
# [15] = target: T6, Serine/threonine-protein kinase Nek2 (Homo sapiens); settings: at 1 µM
# [16] = target: Serine/threonine-protein kinase Nek6 (Homo sapiens) (UniProt Q9HC98); settings: at 0.1 µM
# Chain of Serine/threonine-protein kinase Nek6 (Homo sapiens) (Q9HC98 whole entry): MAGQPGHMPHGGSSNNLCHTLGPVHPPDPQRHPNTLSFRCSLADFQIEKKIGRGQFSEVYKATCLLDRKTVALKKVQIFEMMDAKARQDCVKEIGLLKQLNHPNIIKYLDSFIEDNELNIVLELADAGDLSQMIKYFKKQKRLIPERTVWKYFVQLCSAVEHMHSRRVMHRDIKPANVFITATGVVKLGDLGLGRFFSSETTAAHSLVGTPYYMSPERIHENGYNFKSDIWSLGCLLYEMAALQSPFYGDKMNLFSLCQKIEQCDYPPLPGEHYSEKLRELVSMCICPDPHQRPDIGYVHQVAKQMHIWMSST
# [17] = target: Serine/threonine-protein kinase Nek6 (Homo sapiens) (UniProt Q9HC98); settings: at 1 µM
# [18] = target: Serine/threonine-protein kinase Nek7 (Homo sapiens) (UniProt Q8TDX7); settings: at 0.1 µM
# Chain of Serine/threonine-protein kinase Nek7 (Homo sapiens) (Q8TDX7 whole entry, looked up): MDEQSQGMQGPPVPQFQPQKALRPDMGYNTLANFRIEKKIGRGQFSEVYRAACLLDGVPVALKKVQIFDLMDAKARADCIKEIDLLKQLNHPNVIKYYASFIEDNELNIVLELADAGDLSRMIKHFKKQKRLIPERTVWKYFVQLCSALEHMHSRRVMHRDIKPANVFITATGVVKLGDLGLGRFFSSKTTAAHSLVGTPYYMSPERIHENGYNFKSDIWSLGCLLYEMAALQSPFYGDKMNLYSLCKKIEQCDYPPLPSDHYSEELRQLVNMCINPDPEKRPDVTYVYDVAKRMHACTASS
# [19] = target: Serine/threonine-protein kinase Nek7 (Homo sapiens) (UniProt Q8TDX7); settings: at 1 µM
# [20] = target: T7, Serine/threonine-protein kinase Nek9 (Homo sapiens) (UniProt Q8TD19); settings: at 0.1 µM;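 note: reported value is the mean percent inhibition of NEK9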
# T7 sequence (whole entry): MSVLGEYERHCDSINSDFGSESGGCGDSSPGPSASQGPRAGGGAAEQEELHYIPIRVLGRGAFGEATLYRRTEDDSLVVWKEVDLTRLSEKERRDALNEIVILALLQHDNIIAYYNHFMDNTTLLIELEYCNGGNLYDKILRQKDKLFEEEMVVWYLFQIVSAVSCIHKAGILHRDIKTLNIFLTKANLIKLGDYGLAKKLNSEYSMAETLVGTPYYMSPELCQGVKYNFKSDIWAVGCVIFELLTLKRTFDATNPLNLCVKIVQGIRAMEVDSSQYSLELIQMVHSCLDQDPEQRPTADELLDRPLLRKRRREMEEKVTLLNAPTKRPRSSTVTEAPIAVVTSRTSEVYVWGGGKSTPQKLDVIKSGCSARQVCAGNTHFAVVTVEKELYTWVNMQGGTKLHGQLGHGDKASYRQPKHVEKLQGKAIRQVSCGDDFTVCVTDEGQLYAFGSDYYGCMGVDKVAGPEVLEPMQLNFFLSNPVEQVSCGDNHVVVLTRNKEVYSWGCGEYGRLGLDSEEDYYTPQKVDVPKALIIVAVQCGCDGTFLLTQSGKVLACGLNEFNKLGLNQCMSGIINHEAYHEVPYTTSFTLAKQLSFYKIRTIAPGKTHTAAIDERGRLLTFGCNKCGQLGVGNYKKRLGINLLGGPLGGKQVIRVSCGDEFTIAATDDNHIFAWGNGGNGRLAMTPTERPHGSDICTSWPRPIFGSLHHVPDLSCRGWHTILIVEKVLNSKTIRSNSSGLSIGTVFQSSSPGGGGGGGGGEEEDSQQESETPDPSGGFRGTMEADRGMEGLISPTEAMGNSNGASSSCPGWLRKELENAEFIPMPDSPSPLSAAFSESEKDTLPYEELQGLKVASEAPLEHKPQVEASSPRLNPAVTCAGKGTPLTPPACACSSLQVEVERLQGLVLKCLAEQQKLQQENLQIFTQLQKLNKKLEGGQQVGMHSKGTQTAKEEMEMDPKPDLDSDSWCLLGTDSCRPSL
# Chain of Sphingosine kinase 1 (Homo sapiens) (Q9NYA1 whole entry): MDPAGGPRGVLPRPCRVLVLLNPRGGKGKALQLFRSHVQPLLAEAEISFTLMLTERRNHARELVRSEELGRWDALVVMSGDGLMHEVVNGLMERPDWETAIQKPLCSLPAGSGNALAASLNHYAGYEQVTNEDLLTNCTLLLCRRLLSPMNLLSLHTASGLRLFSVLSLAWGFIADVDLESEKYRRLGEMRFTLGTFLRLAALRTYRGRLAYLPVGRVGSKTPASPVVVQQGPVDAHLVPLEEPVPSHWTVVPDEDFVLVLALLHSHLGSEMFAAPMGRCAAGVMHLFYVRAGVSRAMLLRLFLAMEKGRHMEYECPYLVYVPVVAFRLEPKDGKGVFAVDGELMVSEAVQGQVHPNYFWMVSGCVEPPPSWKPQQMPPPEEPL
compound,measurement,setting,value
Nc1ncnc2occ(-c3ccc(NC(=O)Nc4cccc(C(F)(F)F)c4)cc3)c12,inhibition,[1],-6.26%
same,inhibition,[2],0.27%
same,inhibition,[3],1.95%
same,inhibition,[4],7.18%
same,inhibition,[5],4.76%
same,inhibition,[6],6.44%
same,inhibition,[7],11.1%
same,inhibition,[8],6.2%
same,inhibition,[9],7.53%
same,inhibition,[10],8.03%
same,inhibition,[11],9.66%
same,inhibition,[12],7.14%
same,inhibition,[13],41.9%
same,inhibition,[14],6.56%
same,inhibition,[15],7.21%
same,inhibition,[16],2.78%
same,inhibition,[17],1.33%
same,inhibition,[18],2.42%
same,inhibition,[19],-0.46%
same,inhibition,[20],5.7%
